Results: PubChem BioAssay (NCI)
Compounds without any hit were thinned out: in the full panel of roughly 79,000, 15% have a hit. Cut-off read from the data, not from the text of the source: active = growth inhibition above about 70%; inactive = the rest. Where a SMILES comes first, the peptide text is derived from it. The star is where a group is joined. For = O=C*

How the values were obtained:
[1] = NCI Yeast Anticancer Drug Screen. Data for the rad50 strain (AID 155);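 note: 0% = growth of vehicle-only cultures of the same strain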; settings: S. cerevisiae rad50 strain growth inhibition; at 50.0 µM; active compounds read high
Procedure, shortened: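 Vehicle-treated cultures provide the reference for the growth inhibition reported for compound-exposed, repair-deficient yeast.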

[2] = NCI Yeast Anticancer Drug Screen. Data for the mec2-1 strain (AID 157); settings: S. cerevisiae mec2-1 strain, at 50.0 µM, active compounds read high
Procedure, shortened: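 Using mec2-1 yeast: add compound, measure growth, express inhibition versus vehicle-treated cultures.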

[3] = NCI Yeast Anticancer Drug Screen. Data for the sgs1 mgt1 strain (AID 161);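 note: 0% = growth of cultures given vehicle only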; settings: S. cerevisiae sgs1 mgt1 strain, at 50.0 µM, active compounds read high
Procedure, shortened: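 Growth of a repair-deficient yeast mutant was monitored after compound treatment and expressed as inhibition relative to vehicle-treated cultures.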

[4] = NCI Yeast Anticancer Drug Screen. Data for the cln2 rad14 strain (AID 165);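 note: 0% = growth equal to vehicle treated cultures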; settings: S. cerevisiae cln2 rad14 strain, at 50.0 µM, active compounds read high
Procedure, shortened: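 Yeast strain cln2 rad14, bearing defects in cell cycle control and DNA repair, serves as the test system; values reflect growth inhibition compared with vehicle.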

[5] = NCI Yeast Anticancer Drug Screen. Data for the bub3 strain (AID 167); settings: S. cerevisiae bub3 mutant strain, at 50.0 µM, active compounds read high
Procedure, shortened: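 Mutant yeast screening strain plus compound; vehicle-treated cultures serve as the 0% inhibition reference.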

[6] = NCI Yeast Anticancer Drug Screen. Data for the mlh1 rad18 strain (AID 175); settings: S. cerevisiae mlh1 rad18 strain growth inhibition; at 50.0 µM; active compounds read high
Procedure, shortened: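 Steps: expose repair-defective yeast to compound; measure growth; express inhibition against vehicle-treated controls.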

Measured: growth inhibition

Oc1cccc2ccc(Br)nc12
inactive: [1] -10.1% | [2] 15.2% | [3] 7.25% | [4] 4.9% | [5] 5.45% | [6] -3.25%

CN(C)c1ccc(C=Nc2cc(Cl)ccc2O)cc1
inactive: [1] 38.9% | [2] 23.2% | [3] 37.4% | [4] -2.9% | [5] 66% | [6] 52.9%

CNc1cccc2c1C(=O)c1ccccc1C2=O
inactive: [1] 0.55% | [2] -9.95% | [3] 19.4% | [4] 1.35% | [5] 3.85% | [6] 17.9%

O=C(CN=Cc1ccccc1O)NCc1ccccn1
inactive: [1] -10.7% | [2] -5.9% | [3] 10.7% | [4] 10.1% | [5] -21.9% | [6] 21.3%

CSCCC(NC(=O)C(Cc1ccccc1)NC=O)C(=O)O (stereo not drawn) (For-Phe-Met-OH; configuration not given here)
inactive: [1] -12.1% | [2] -26.9% | [3] -10.5% | [4] 5.7% | [5] 19.4% | [6] -11.5%

CCN(CC)c1nc2c(c(=O)n(C)c(=O)n2C)n1CCCNCC(O)c1ccc(O)c(O)c1 (stereo not given)
inactive: [1] -15.7% | [2] -16.4% | [3] -30.9% | [4] -47.1% | [5] -1.85% | [6] -31.5%

Cc1cc(C)c(NC(=O)Nc2cccc(Cl)c2)c(C)c1
inactive: [1] -0.85% | [2] 17.3% | [3] 1.7% | [4] -4% | [5] 3.35% | [6] -17.1%

O=[N+]([O-])c1ccc(S(=O)(=O)c2ccc(N=CN3CCCC3)cc2)cc1
inactive: [1] 22.9% | [2] 16.4% | [3] 18.4% | [4] 4.05% | [5] 18% | [6] 23%

CC1=NN(C(=O)c2ccncc2)C(=O)C1N=Nc1ccc(F)cc1 (stereo not given)
inactive: [1] -4.65% | [2] -10.2% | [3] -7.65% | [4] -5.2% | [5] -7.15% | [6] -4.9%

CSc1c(C#N)c(N)nc2c(N=Nc3ccc(Cl)cc3)c(N)nn12
inactive: [1] 8.75% | [2] 3.65% | [3] -9.1% | [4] -4.65% | [5] -6.5% | [6] -58%

CCN(CC)C(COC(=O)Nc1ccccc1)COC(=O)Nc1ccccc1
inactive: [1] 1.85% | [2] -2.3% | [3] 0.6% | [4] -13.8% | [5] -18.9% | [6] 3.05%

OC1(CSc2ccccc2)CCCCC1
inactive: [1] 11.1% | [2] 22.2% | [3] 14.5% | [4] 1% | [5] -10.7% | [6] -33%

CC1CC(C)NC(=O)N1 (stereo not given)
inactive: [1] -13% | [2] 13.5% | [3] -13.9% | [4] 16.1% | [5] 15.8% | [6] 0.4%

CCOC(=O)c1[nH]c(CC(=O)O)c(C(=O)OC)c1C
inactive: [1] 8.25% | [2] 14.8% | [3] 19.1% | [4] -3.5% | [5] 26.5% | [6] 7.3%

CSc1ccc(Nc2ncnc(N)n2)cc1
inactive: [1] 19.9% | [2] 5.6% | [3] 8.6% | [4] -1.4% | [5] 8.8% | [6] 14.6%

Nc1ccc(S(=O)(=O)O)cc1N
inactive: [1] -15.3% | [2] -11.1% | [3] -8% | [4] -19.5% | [5] 2.95% | [6] -4.5%

O=S(=O)(c1ccc(I)cc1)c1ccc(I)cc1
inactive: [1] 22.6% | [2] 0.1% | [3] -9.15% | [4] 5.2% | [5] 5.35% | [6] 3.7%

COc1ccc2[nH]cc(CC(N)=O)c2c1
inactive: [1] -25.8% | [2] -28.8% | [3] -39.4% | [4] 12.7% | [5] -41.4% | [6] -19.5%

CCOC(Cn1ccccc1=N)OCC
inactive: [1] 12.8% | [2] -11.7% | [3] -12.6% | [4] -40% | [5] -7.3% | [6] 4.15%

CS/C(=C/c1ccc2ccccc2[n+]1C)N1CCN(C)CC1
inactive: [1] -3.3% | [2] -1.25% | [3] -8.15% | [4] -12.9% | [5] -3% | [6] -0.2%
